The target of assay [1] is human Serotonin, 5-Hydroxytryptamine Receptor 5A (5HT5A), HTR5A (gene 3361) (UniProt P47898). The assay is described as follows: NVS_GPCR_h5HT5A: NovaScreen (NVS) G Protein-Coupled Receptor Assay for human Serotonin, 5-Hydroxytryptamine Receptor 5A (5HT5A) (AID 2283251). The essentials:
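Membranes from HEK293 cells, radioligand binding read by filtration and scintillation after 1 h. Single-concentration duplicate testing at 25 uM, then concentration-response for actives; positive-direction fitting relative to DMSO.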

For assay [2], the target named is rat Constitutive Nitric Oxide Synthase (CNOS), Nos1 (gene 24598) (UniProt P29476). The assay can be described thus: NVS_ENZ_rCNOS: NovaScreen (NVS) Enzymatic Assay for rat Constitutive Nitric Oxide Synthase (CNOS) (AID 2283236). The essentials:
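Single 25 uM duplicate screen, then concentration series to 50 uM for chemicals meeting threshold. Rat brain membrane-derived CNOS activity detected radiometrically by filtration and scintillation counting, 1 h after compound addition; DMSO as baseline.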

Assay [3] deals with guinea pig Muscarinic, Peripheral (Mperiperal) Receptor, Non-selective Binding, gene 100379235. The assay is described as follows: NVS_GPCR_gMPeripheral_NonSelective: NovaScreen (NVS) G Protein-Coupled Receptor Assay for guinea pig Muscarinic, Peripheral (Mperiperal) Receptor, Non-selective Binding (AID 2283250). Put shortly:
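Screened in duplicate at 25 uM, hits retested in concentration series to 50 uM max, using bladder membrane radioligand displacement from guinea pig. Filtration and scintillation counting 1 h post-dose, fitted relative to DMSO.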

Assay [4] has as its target rat Acetylcholinesterase (AChE), Ache (gene 83817) (UniProt P37136). The assay is described as follows: NVS_ENZ_rAChE: NovaScreen (NVS) Enzymatic Assay for rat Acetylcholinesterase (AChE) (AID 2283233). Put shortly: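 Compounds first screened at 25 uM in duplicate, then those passing threshold tested in concentration series up to 50 uM, against AChE from rat brain membranes. Enzyme activity read by absorbance at 0.33 h; inhibition scored versus DMSO.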

Assay [5] deals with rat Adenylate Cyclase, Forskolin Stimulated, Adcy5 (gene 64532) (UniProt Q04400). The assay can be described thus: NVS_ENZ_rACFSKBinding: NovaScreen (NVS) Enzymatic Assay for rat Adenylate Cyclase, Forskolin Stimulated (AID 2283232). The essentials: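 Chemicals were first tested at 25 uM in duplicate, then hits run as concentration series with top concentration 50 uM. Enzyme source was rat forebrain membranes; radiometric filter read-out after 1 h, referenced to DMSO.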

Assay [6] has as its system rat Monoamine Oxidase, MAO-A, Peripheral (MAOAP), gene 29253. The assay is described as follows: NVS_ENZ_rMAOAP: NovaScreen (NVS) Enzymatic Assay for rat Monoamine Oxidase, MAO-A, Peripheral (MAOAP) (AID 2283237). The essentials: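 Scintillation counting tracked MAO-A activity in a cell-free rat liver mitochondrial membrane prep, read 1.17 hours after compound addition. Single-point duplicate testing at 25 uM preceded concentration-response follow-up; activity was fitted relative to DMSO.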

For assay [7], the target named is sheep Cyclooxygenase-1 (Cox1), PTGS1 (gene 443551) (UniProt P05979). The assay is described as follows: NVS_ENZ_oCOX1: NovaScreen (NVS) Enzymatic Assay for sheep Cyclooxygenase-1 (Cox1) (AID 2283239).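 Note: actives reduce cyclooxygenase activity so potencies are for inhibitors.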 The essentials:
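Colorimetric enzyme readout using sheep seminal-vesicle cyclooxygenase-1, measured 0.66 h post-dosing. Single-concentration duplicates at 25 uM first, then concentration series for actives, with DMSO as baseline and plate controls.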

For assay [8], the target named is rat Monoamine Oxidase, MAO-B, Peripheral (MAOBP), Maob (gene 25750) (UniProt P19643). The assay can be described thus: NVS_ENZ_rMAOBP: NovaScreen (NVS) Enzymatic Assay for rat Monoamine Oxidase, MAO-B, Peripheral (MAOBP) (AID 2283242). The procedure:
NVS_ENZ_rMAOBP is a biochemical, single-readout assay that uses extracted gene-proteins from Rat brain in a tissue-based cell-free assay. Measurements were taken 1.17 hours after chemical dosing in a 96-well plate.NVS_ENZ_rMAOBP is one of one assay component(s) measured or calculated from the NVS_ENZ_rMAOBP assay. It is designed to make measurements of enzyme activity, a form of enzyme reporter, as detected with scintillation counting signals by Lysate-based radiodetection technology.Data from the assay component NVS_ENZ_rMAOBP was analyzed into 1 assay endpoint. This assay endpoint, NVS_ENZ_rMAOBP, was analyzed in the positive analysis fitting direction relative to DMSO as the negative control and baseline of activity. Using a type of enzyme reporter, loss-of-signal activity can be used to understand changes in the enzymatic activity as they relate to the gene Maob. Furthermore, this assay endpoint can be referred to as a primary readout, because this assay has produced multiple assay endpoints where this one serves a enzymatic activity function. To generalize the intended target to other relatable targets, this assay endpoint is annotated to the oxidoreductase intended target family, where the subfamily is monoamine oxidase.
Binding assays used specific radioligands (tritiated, iodinated) with non-radioactive competitive displacement ligands in agonist or antagonist protocols (as indicated) and various reference compounds and inhibitors to titrate specific binding to receptors and transporters. Most enzyme assays (CYPs, kinases, phosphatases, proteases, HDACs) used recombinant protein and specific substrates (fluorescence mostly, some colorimetric and radioactive) and inhibitors, followed by a biochemical separation of substrate and product. All assays for the biochemical HTS were initially run in duplicate at a single concentration (10 uM for CYP450 assays and 25 uM for all others). […]

Assay [9] relates to rat Monoamine Oxidase, MAO-A, Central (MAOAC), gene 29253. The assay is described as follows: NVS_ENZ_rMAOAC: NovaScreen (NVS) Enzymatic Assay for rat Monoamine Oxidase, MAO-A, Central (MAOAC) (AID 2283243).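 Note: potency refers to inhibition seen as signal drop below DMSO baseline.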 Put shortly:
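Lysate-based radiometric enzyme assay using rat brain tissue; 1.5 h treatment; 25 uM single-point duplicate screen, concentration-response follow-up; loss of signal versus DMSO.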

The target of assay [10] is human Serotonin, 5-Hydroxytryptamine Receptor 7 (5HT7), HTR7 (gene 3363) (UniProt P34969). The assay can be described thus: NVS_GPCR_h5HT7: NovaScreen (NVS) G Protein-Coupled Receptor Assay for human Serotonin, 5-Hydroxytryptamine Receptor 7 (5HT7) (AID 2283255).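 Note: hits reduce specific radioligand binding relative to DMSO.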 The essentials: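 Filter-bound radioactivity counted after 1 h, with loss of specific radioligand binding fitted against DMSO. Membrane protein came from CHO cells expressing human 5HT7. Chemicals were tested first at 25 uM in duplicate, then in concentration series if active.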
human Serotonin, 5-Hydroxytryptamine Receptor 7 (5HT7), HTR7 (gene 3363), sequence (P34969 whole entry, looked up): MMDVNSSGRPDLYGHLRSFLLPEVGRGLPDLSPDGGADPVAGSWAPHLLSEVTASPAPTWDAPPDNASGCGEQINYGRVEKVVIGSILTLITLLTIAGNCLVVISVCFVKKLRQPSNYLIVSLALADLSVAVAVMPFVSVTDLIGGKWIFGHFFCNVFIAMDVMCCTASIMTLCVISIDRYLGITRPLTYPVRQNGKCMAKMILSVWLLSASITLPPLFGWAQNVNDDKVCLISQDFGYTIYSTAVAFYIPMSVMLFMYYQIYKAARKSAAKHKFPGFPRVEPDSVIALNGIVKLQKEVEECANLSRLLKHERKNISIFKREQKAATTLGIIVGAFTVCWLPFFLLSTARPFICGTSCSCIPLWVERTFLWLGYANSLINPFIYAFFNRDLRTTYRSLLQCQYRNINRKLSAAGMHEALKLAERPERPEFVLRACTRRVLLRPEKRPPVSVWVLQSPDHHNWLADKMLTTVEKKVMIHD

Assay [11] addresses bovine Dopamine Receptor (DR), Non-selective Binding, DRD1 (gene 281125) (UniProt Q95136). The assay can be described thus: NVS_GPCR_bDR_NonSelective: NovaScreen (NVS) G Protein-Coupled Receptor Assay for bovine Dopamine Receptor (DR), Non-selective Binding (AID 2283241). The essentials: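 Filter-based radioligand binding with bovine striatal membrane, incubated 1 h; DMSO as negative baseline. Initial duplicate single-point test at 25 uM preceded concentration series for actives.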

For assay [12], the system named is guinea pig Leukotriene B4 Receptor (LTB4), gene 100379538. The assay is described as follows: NVS_GPCR_gLTB4: NovaScreen (NVS) G Protein-Coupled Receptor Assay for guinea pig Leukotriene B4 Receptor (LTB4) (AID 2283247). The essentials: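 Membranes from guinea pig spleen incubated 2 h with radioligand and compound; bound counts measured by filtration and scintillation. Screened first at 25 uM in duplicate, then actives titrated to a 50 uM top concentration relative to DMSO.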

In assay [13] the target is human Serotonin, 5-Hydroxytryptamine Receptor 6 (5HT6), HTR6 (gene 3362) (UniProt P50406). The assay can be described thus: NVS_GPCR_h5HT6: NovaScreen (NVS) G Protein-Coupled Receptor Assay for human Serotonin, 5-Hydroxytryptamine Receptor 6 (5HT6) (AID 2283253). The essentials: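 Filter scintillation counting of radioligand displacement from HEK293-expressed 5HT6, 1 hour post-dose, with loss of signal relative to DMSO. Single 25 uM duplicates first, with concentration series for confirmation.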

Assay [14] addresses rat Catechol-O-Methyl Transferase (COMT), Comt (gene 24267) (UniProt P22734). The assay is described as follows: NVS_ENZ_rCOMT: NovaScreen (NVS) Enzymatic Assay for rat Catechol-O-Methyl Transferase (COMT) (AID 2283235). Put shortly:
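Rat dorsal striatum extract served as COMT source; product quantified by HPLC/spectrophotometry, read at 0 h after dosing. Primary single-concentration screen at 25 uM, followed by concentration series to a 50 uM maximum.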

The target in assay [15] is guinea pig Opioid, Kappa 1 Receptor (OpiateK), OPRK1 (gene 100135587) (UniProt P41144). The assay is described as follows: NVS_GPCR_gOpiateK: NovaScreen (NVS) G Protein-Coupled Receptor Assay for guinea pig Opioid, Kappa 1 Receptor (OpiateK) (AID 2283252).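 Note: active means reduced radioligand binding relative to DMSO.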 Put shortly: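 Radioligand binding to kappa opioid receptor in guinea pig cerebellar membranes, read by filtration and scintillation at 2 h. Compounds first tested in duplicate at 25 uM, then actives in concentration series; signal loss fitted against DMSO.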

Assay [16] deals with guinea pig Leukotriene D4 Receptor (LTD4), CYSLTR1 (gene 100135514) (UniProt Q2NNR5). The assay can be described thus: NVS_GPCR_gLTD4: NovaScreen (NVS) G Protein-Coupled Receptor Assay for guinea pig Leukotriene D4 Receptor (LTD4) (AID 2283248). The essentials:
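Guinea pig lung membrane preparation; bound radioligand measured by filter scintillation after 1 h, loss of signal versus DMSO marking displacement. Compounds tested at 25 uM in duplicate, hits retested to max 50 uM.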

The target of assay [17] is human Adenosine A1 Receptor (AdoRA1), ADORA1 (gene 134) (UniProt P30542). The assay can be described thus: NVS_GPCR_hAdoRA1: NovaScreen (NVS) G Protein-Coupled Receptor Assay for human Adenosine A1 Receptor (AdoRA1) (AID 2283254). The essentials: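 Membranes from human cortical tissue were incubated with radioligand and test chemical for 1 hour, then filtered and counted. Activity was taken as signal loss relative to DMSO, screened at 25 uM in duplicate before concentration-response follow-up.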
human Adenosine A1 Receptor (AdoRA1), ADORA1 (gene 134), sequence (P30542 whole entry, looked up): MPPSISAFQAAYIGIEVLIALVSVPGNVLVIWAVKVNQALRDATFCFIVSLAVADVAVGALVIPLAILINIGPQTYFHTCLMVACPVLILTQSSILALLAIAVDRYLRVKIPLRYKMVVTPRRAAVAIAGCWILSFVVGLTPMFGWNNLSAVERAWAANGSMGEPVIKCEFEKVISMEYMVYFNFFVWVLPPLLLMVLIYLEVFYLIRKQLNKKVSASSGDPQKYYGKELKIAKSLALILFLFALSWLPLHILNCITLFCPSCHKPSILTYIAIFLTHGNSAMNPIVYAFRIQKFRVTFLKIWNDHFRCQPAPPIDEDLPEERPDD

For assay [18], the target named is rat Monoamine Oxidase, MAO-B, Central (MAOBC), Maob (gene 25750) (UniProt P19643). The assay can be described thus: NVS_ENZ_rMAOBC: NovaScreen (NVS) Enzymatic Assay for rat Monoamine Oxidase, MAO-B, Central (MAOBC) (AID 2283238). Put shortly:
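Actives from a duplicate 25 uM screen went on to singleton concentration-response with a 50 uM maximum. Enzyme source was rat brain tissue MAO-B, assayed cell-free. Radiolabelled product was counted by scintillation 1.17 h post-dose, with signal loss relative to DMSO.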

Where “and” joins values, the source holds several entries; their conditions need not be identical. Equal entries are not always repeated. Results filed as inconclusive are left out. A structure can be active in one record and inactive in another. Calls of active or inactive are those of the source. Rule for the calls: active = hit-call score of the fitted dose curve at least 0.9, where 1 is the maximum; inconclusive = response in the unintended direction; inactive = score below 0.9.

rat Acetylcholinesterase (AChE), Ache (gene 83817), sequence (P37136 whole entry, looked up): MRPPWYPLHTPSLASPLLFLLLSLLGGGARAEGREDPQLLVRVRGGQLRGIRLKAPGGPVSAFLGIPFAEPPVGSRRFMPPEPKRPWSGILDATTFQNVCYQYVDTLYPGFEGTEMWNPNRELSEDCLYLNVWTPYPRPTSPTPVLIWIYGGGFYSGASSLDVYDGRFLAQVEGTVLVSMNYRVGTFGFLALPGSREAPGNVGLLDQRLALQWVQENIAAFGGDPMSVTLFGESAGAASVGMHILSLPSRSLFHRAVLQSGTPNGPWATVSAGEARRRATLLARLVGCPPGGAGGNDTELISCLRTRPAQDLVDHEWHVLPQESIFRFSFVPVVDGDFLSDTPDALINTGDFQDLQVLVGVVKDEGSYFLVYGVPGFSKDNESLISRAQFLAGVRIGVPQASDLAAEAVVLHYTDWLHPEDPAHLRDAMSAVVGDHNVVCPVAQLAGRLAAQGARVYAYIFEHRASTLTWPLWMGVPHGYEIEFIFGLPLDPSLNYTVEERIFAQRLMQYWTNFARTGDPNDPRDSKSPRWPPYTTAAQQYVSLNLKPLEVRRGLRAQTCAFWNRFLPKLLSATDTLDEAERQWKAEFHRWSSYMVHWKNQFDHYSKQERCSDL
human Serotonin, 5-Hydroxytryptamine Receptor 5A (5HT5A), HTR5A (gene 3361), sequence (P47898 whole entry, looked up): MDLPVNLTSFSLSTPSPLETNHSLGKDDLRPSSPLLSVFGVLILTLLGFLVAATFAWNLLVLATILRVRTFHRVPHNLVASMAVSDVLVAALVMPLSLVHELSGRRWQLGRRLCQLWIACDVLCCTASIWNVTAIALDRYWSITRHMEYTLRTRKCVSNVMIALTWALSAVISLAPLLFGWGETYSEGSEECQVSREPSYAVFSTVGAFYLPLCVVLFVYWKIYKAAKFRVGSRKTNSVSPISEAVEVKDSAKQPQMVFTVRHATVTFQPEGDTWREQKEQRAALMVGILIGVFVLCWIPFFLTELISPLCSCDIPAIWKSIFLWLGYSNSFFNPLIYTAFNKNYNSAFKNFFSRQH
rat Constitutive Nitric Oxide Synthase (CNOS), Nos1 (gene 24598), sequence (P29476 whole entry, looked up): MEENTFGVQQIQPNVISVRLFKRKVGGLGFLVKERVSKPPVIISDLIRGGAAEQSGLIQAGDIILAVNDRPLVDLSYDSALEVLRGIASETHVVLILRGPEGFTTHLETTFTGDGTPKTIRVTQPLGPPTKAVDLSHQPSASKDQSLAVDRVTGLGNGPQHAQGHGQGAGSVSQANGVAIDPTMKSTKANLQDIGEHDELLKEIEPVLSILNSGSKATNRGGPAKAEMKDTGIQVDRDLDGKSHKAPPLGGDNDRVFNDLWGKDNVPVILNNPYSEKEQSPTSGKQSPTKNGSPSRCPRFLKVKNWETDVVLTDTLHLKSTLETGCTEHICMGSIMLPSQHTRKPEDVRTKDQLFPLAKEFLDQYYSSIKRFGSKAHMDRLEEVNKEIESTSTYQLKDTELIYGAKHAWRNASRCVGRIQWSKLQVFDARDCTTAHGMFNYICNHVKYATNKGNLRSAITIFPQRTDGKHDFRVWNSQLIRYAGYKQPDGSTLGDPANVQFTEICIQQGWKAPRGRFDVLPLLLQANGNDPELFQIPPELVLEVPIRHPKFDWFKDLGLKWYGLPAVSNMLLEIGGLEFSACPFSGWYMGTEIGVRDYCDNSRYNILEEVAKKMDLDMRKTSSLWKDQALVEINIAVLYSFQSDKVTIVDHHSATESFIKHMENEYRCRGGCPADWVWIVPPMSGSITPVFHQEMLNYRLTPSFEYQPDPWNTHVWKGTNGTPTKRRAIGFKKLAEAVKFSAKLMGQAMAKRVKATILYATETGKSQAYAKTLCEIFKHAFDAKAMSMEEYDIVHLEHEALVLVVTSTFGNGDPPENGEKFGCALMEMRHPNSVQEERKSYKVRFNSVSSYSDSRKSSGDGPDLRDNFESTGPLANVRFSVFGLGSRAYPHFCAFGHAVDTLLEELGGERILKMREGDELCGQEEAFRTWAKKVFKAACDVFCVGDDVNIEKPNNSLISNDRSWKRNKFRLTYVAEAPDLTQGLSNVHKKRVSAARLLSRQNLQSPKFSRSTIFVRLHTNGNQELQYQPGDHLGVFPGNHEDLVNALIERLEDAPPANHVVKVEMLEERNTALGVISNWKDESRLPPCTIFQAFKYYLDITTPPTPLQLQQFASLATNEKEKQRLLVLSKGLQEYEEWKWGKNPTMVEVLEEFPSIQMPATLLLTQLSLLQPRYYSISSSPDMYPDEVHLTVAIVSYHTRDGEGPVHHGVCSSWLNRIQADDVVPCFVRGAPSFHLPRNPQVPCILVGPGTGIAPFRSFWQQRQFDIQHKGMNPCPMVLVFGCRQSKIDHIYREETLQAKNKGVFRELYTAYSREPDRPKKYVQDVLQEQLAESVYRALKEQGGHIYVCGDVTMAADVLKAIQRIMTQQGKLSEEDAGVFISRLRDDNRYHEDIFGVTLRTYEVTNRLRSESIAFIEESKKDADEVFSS
sheep Cyclooxygenase-1 (Cox1), PTGS1 (gene 443551), sequence (P05979 whole entry, looked up): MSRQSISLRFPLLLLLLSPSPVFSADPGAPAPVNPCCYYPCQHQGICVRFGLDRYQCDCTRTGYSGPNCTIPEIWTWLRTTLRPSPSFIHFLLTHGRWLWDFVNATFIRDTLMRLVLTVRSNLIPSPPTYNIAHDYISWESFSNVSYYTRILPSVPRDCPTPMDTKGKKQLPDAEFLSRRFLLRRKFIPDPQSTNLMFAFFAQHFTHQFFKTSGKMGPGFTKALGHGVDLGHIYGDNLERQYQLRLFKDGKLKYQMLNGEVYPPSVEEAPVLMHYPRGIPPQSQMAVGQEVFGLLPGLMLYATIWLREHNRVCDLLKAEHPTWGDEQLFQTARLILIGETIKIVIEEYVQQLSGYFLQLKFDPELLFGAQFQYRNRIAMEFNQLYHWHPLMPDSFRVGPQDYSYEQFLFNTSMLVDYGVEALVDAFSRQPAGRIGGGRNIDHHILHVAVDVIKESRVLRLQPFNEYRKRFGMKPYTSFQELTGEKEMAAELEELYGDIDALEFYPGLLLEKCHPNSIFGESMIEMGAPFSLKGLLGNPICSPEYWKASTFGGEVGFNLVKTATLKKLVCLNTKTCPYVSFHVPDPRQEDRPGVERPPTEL
rat Monoamine Oxidase, MAO-B, Peripheral (MAOBP), Maob (gene 25750), sequence (P19643 whole entry, looked up): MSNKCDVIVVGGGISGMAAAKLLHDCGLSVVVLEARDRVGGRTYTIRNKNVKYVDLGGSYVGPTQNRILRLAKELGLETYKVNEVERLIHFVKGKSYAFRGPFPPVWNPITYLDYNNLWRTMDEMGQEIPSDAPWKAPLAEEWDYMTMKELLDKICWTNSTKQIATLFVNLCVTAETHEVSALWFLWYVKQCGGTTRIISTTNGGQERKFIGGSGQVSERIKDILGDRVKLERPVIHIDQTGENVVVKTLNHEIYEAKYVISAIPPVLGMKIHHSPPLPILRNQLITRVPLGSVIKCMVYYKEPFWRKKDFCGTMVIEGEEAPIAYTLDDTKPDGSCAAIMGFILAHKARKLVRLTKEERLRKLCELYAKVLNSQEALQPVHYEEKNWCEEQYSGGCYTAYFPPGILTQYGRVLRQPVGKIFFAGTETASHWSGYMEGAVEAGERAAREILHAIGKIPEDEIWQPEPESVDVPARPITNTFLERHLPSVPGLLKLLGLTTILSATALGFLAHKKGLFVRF
guinea pig Leukotriene D4 Receptor (LTD4), CYSLTR1 (gene 100135514), sequence (Q2NNR5 whole entry, looked up): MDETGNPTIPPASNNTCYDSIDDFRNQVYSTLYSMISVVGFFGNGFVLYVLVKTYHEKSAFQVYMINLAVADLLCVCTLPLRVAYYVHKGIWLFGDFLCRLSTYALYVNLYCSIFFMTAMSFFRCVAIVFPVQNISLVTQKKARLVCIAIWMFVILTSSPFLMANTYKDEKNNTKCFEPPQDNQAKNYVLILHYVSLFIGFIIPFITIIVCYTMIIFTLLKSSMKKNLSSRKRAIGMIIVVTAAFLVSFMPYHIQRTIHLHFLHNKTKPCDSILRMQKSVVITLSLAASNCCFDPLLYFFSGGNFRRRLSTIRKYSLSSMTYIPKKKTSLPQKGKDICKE
rat Catechol-O-Methyl Transferase (COMT), Comt (gene 24267), sequence (P22734 whole entry, looked up): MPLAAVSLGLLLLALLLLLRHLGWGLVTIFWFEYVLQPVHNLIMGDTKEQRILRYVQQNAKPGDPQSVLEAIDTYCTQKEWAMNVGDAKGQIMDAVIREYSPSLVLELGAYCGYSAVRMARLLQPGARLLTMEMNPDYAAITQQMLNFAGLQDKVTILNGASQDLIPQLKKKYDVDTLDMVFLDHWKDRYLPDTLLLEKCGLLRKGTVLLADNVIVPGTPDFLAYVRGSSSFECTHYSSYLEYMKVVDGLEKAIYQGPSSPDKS

Turning to `CCC(C)(C)C(=O)OC1=C(c2ccc(Cl)cc2Cl)C(=O)OC12CCCCC2`, the call in assay [1] was inactive.
Same read-out and setting: then `CCC(C)(NC(=O)c1cc(Cl)c(C)c(Cl)c1)C(=O)CCl` (configuration not stated), with “inactive”.
On the same count and under the same terms, then `O=S1OCC2C(CO1)C1(Cl)C(Cl)=C(Cl)C2(Cl)C1(Cl)Cl` (configuration not stated), with “inactive”.
Take `[2H]C1([2H])[n+]2ccccc2-c2cccc[n+]2C1([2H])[2H]`: the outcome in assay [2] and in assay [3] was inactive.
As usually defined, the AC50 is the midpoint of the concentration-response curve, whichever way the signal moves. With `CC(C)N(C(=O)COc1nnc(C(F)(F)F)s1)c1ccc(F)cc1`, the AC50 in assay [4] was 14.2 µM (active).
As for `CCN(CC)C(=O)SCc1ccc(Cl)cc1`, the compound was classed as inactive in assay [2] and in assay [1].
`CNC(=O)Oc1ccccc1OC(C)C`: the AC50 in assay [4] was 5.05 µM (active). For the same compound, in assay [2], the result was inactive.
With `Cc1cc(C)nc(NC(=O)NS(=O)(=O)c2ccccc2C(=O)OC2COC2)n1`, in [2], the AC50 was 2.58 µM (active).
On to `Oc1cc(Cl)ccc1Oc1ccc(Cl)cc1Cl`, for which the result in assay [5], in assay [6], in assay [7], in assay [8] and in assay [10] was inactive. The AC50 in assay [9] was 38.9 µM (active).
Regarding `O=C(Nc1ccccc1)Nc1cnns1`, the compound was called inactive in [4], in assay [11] and in [10]. The AC50 in [9] is 5.16 µM (active); in assay [12], 25 µM (active); in [1], 3.88 µM (active).
Turning to `CCc1ccc(C(=O)NN(C(=O)c2cc(C)cc(C)c2)C(C)(C)C)cc1`, the outcome in assay [3] was inactive.
On to `CC1(c2ccc(Oc3ccccc3)cc2)OC(=O)N(Nc2ccccc2)C1=O` (configuration not stated), for which the result in assay [7] was inactive.
On to `COc1cc(OC)nc(NC(=O)NS(=O)(=O)c2cc(NC=O)ccc2C(=O)N(C)C)n1`, for which the outcome in [2] was inactive.
In the case of `N#Cc1c(Cl)c(Cl)c(Cl)c(C#N)c1Cl`, in [5], the AC50 is 25 µM (active). Further, the result in [4] and in [13] was inactive.
As for `CC1(C)C(C=C(Cl)Cl)C1C(=O)OC(C#N)c1ccc(F)c(Oc2ccccc2)c1` (configuration not stated), the call in assay [10] was inactive.
For `O=C(O)COc1ccc(Cl)cc1Cl`, in assay [14], the outcome was inactive.
Regarding `CCOCN(C(=O)CCl)c1c(C)cccc1CC`, the result in assay [15] and in [13] was inactive.
Consider `Oc1ccc(Cl)cc1Cc1ccccc1`, for which the AC50 in [6] was 38.2 µM (active); in [7], 36.2 µM (active) and 38.3 µM (active); in [8] it was 13.6 µM (active); in assay [9], 17.3 µM (active) and 25.2 µM (active); in [16], 6.93 µM (active); in [1], 25.2 µM (active) [middle of 6 runs]. Moreover, the AC50 in assay [17] was 16.1 µM (active) [middle of 6 runs]; in assay [10], 20.8 µM (active) [middle of 5 runs]. Besides, the result in assay [6], in assay [9] and in [16] was inactive.
Regarding `CC(C)(C)C(O)C(Oc1ccc(Cl)cc1)n1cncn1` (configuration not stated), in assay [7], the compound was called inactive.
As for `CC(C)OC(=O)Nc1cccc(Cl)c1`, the call in assay [14] and in [18] was inactive.

These data come from PubChem BioAssay (EPA / NIEHS).
